Assay outcomes as filed in PubChem.
Most compounds without a hit are left out; they make up all but 2% or so of the library.
S1P4 agonist: S1P4 receptor agonists, primary screen, cell-based | Sphingosine 1-phosphate receptor 4 (Homo sapiens), O95977 | S1P4-expressing cell line, agonist reporter assay | activation, % at 4.98 µM | actives 0.35% (n = 220,000) | AID 1509, 2009; in the data active = activation above about 11%;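 note: 0% = DMSO vehicle and 100% = reference agonist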
S1P3 antagonist: S1P3 receptor antagonists, primary screen, cell-based; CHO S1P3 NFAT-BLA reporter, FRET fluorescence, antagonist mode; inhibition, % at 4.98 µM; actives 0.27% (n = 170,000); AID 485, 2006;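 active = inhibition above the plate cutoff, the mean inhibition of test wells on that plate plus 3 SD, cut at about 28% in these data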;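 note: cells challenged with S1P at its EC80 of 0.8 µM; blue over green emission ratio from cleaved BLA substrate after 4 h stimulation; 0% = S1P-stimulated wells and 100% = unstimulated DMSO-only wells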
EP2 mod: EP2 receptor modulators, cAMP readout, primary screen, cell-based, HTRF cAMP, PGE2 stimulation; Prostaglandin E2 receptor EP2 subtype (Homo sapiens), P43116; EP2-expressing cells, cAMP HTRF FRET, PGE2 co-stimulation; induction, % at 25 µM; actives 0.83% (n = 260,000); AID 940, 2007;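 active = compounds whose cAMP rise, as percent of the full-agonist control response, exceeds 60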;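 note: rat C6 glioma line stably carrying human EP2 under a CMV promoter; the protocol text gives 20 µM as final concentration; 100% = response of wells given 1 µM PGE2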
Target sequence (P43116 whole entry, looked up): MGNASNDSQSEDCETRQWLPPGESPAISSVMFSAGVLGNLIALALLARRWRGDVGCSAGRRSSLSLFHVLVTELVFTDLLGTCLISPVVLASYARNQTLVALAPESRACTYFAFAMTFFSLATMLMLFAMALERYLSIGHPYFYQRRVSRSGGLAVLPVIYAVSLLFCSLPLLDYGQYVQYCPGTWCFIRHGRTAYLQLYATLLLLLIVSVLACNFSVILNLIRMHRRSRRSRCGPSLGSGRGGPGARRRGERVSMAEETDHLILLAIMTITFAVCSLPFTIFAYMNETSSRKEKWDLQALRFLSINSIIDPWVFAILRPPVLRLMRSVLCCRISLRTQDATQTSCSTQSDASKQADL
EP2 antag: human EP2 receptor antagonists, primary screen, TR-FRET cAMP, C6 glioma cells | C6 glioma cells expressing human EP2; cells stimulated with saturating PGE2 | inhibition, % at 25 µM | actives 0.52% (n = 260,000);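 active = percent inhibition above 40 after rounding to a whole number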;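 note: rat C6 glioma host cells with rolipram phosphodiesterase inhibitor present; the protocol text gives 20 µM as final concentration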
S1P4 antagonist: S1P4 receptor antagonists, primary screen, cell-based. S1P4-expressing cells, antagonist mode, reporter read-out. actives 0.26% (n = 220,000). inhibition, % at 4.98 µM; in the data active = inhibition above about 29%;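 note: 0% = wells stimulated with agonist and 100% = vehicle wells without agonist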
EP2 cAMP induct: cAMP induction in EP2, EP4, beta2-AR and parental cells, confirmation, counter-screen for EP2 modulator project, cell-based, five parallel assays, C6 glioma, HEK293 | actives 47% (n = 1,300) | cAMP HTRF induction; plus low (about EC15) PGE2 agonist | shares compounds with EP2 mod | calls only at 20 µM (by protocol);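 active = cAMP induction above 50% in the main assay while under 30% in all four parallel counter assays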;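 note: rat C6 glioma cells stably expressing human EP2 receptor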
* marks the source's active call; other numbers are inactive results; i = inactive; x = no result given; + = active, no number; ! = not confirmed by another sample.

SMILES	S1P4 agonist	S1P3 antagonist	EP2 mod	EP2 antag	S1P4 antagonist	EP2 cAMP induct
CC(Sc1nnc(C2CCCCC2)n1-c1cccc(Cl)c1)C(=O)O (centres undefined)	x	x	-40	26	x	x
CCN(CC)S(=O)(=O)c1c(OC)cc(C)c(Cl)c1C	6	-22	66*	8	6	i
O=C1c2ccc3c4c(ccc(c24)C(=O)N1c1ccccc1)CC3	x	x	21	9	x	x
CC(C)c1nc2sc3c(=O)[nH]cnc3c2c2c1CCC2	0	2	54	6	-11	x
CCc1ccccc1NC(=O)CSc1nc2ccc(OC)cc2cc1C#N	x	x	21	24	x	x
COc1ccc(-c2csc(N(CC3CCCO3)C(=O)c3ccc(C)cc3)n2)cc1 (centres undefined)	1	x	35	5	-26	x
O=C(NC1(c2ccc(F)cc2)CCCC1)c1cccc(N2CCCCS2(=O)=O)c1	x	x	-9	6	x	x
Cc1ccc(S(=O)(=O)N2CCCC(C(=O)N(Cc3cccs3)C3CC3)C2)cc1Cl (centres undefined)	x	x	46	7	x	x
O=C(c1ccco1)N(CCC(c1ccccc1)c1ccco1)Cc1ccc(F)cc1 (centres undefined)	-1	x	70*	4	16	+
CCSc1nc2c(c(=O)[nH]c(=O)n2C)n1Cc1ccc(Cl)cc1	-1	27	66*	11	-6	i
CC1CCc2c(sc3ncn4c(=O)n(CC(=O)N5CCCCC5C)nc4c23)C1 (centres undefined)	x	x	-46	x	x	x
Cc1ccc(-c2nc(P(=O)(c3ccccc3)c3ccccc3)c(N3CCOCC3)o2)cc1	0	-10	65*	10	-17	i
COc1nc(NCCN2CCOCC2)nc(Nc2ccccc2)n1	-2	-12	7	16	-17	x
CCCCC(=O)N/N=C/c1ccc(-c2ccc([N+](=O)[O-])cc2)o1	2	18	3	13	0	x
CCn1c(=O)c(C(=O)Nc2cccnc2)c(O)c2ccccc21	1	-1	x	x	-8	x
CCCc1cc(-c2nc(N)ncc2-c2ccc3c(c2)OCCCO3)c(O)cc1OC	-2	x	88*	9	-2	+
CC1=NN(c2ccc(S(=O)(=O)O)cc2)C(=O)/C1=C\c1ccc(Cl)cc1	x	x	50	43*	x	i
COc1ccc(C2CCN(Cc3cccnc3)CC2)cc1	x	x	-5	4	x	x
CCOC(=O)c1c(N)sc(-c2ccccc2)c1C	-3	x	73*	8	2	i
Cc1oncc1-c1csc(-c2ccccc2Cl)n1	2	3	69*	7	-7	+
COC(=O)c1ccc(S(=O)(=O)N(Cc2cc3cc4c(cc3[nH]c2=O)OCO4)C2CCCC2)cc1	x	x	-22	12	x	x
S=C1NCCc2ccc(Cl)cc2C1c1ccccc1 (centres undefined)	-2	x	75*	7	13	+
COc1ccc2cc(CN(Cc3ccco3)C(c3nnnn3C3CCCCC3)C(C)C)c(=O)[nH]c2c1 (centres undefined)	-2	-1	66*	11	-2	+
Cc1cc(C)c2nc3sc(C(=O)N4CCc5ccccc54)c(N)c3cc2c1	x	x	1	11	x	x
COc1ccc(NC(=O)C(Cl)=C(Cl)Cl)cn1	0	-7	-9	1	-3	x
SMILES	S1P4 agonist	S1P3 antagonist	EP2 mod	EP2 antag	S1P4 antagonist	EP2 cAMP induct
CCCn1c(SCC(=O)Nc2cc(Cl)ccc2C)nnc1C(C)C	x	x	-44	6	x	x
CC(=O)N1Cc2ccccc2C(C)CC12CCCCC2 (centres undefined)	3	2	66*	11	-18	+
CCOc1ccc(S(=O)(=O)NCc2ccccc2Cl)cc1C(N)=O	0	-4	-14	3	-10	x
NC(=O)C1CCN(Cc2nnnn2CCc2ccccc2)CC1	x	x	12	15	x	x
Cc1ccc(O)c(C2=Nc3ccccc3N=C(c3cccs3)C2)c1	1	-7	69*	-1	-15	i
COc1cccc(/C=N/c2oc(-c3ccccc3)cc2C#N)c1O	0	x	78*	14	-18	i
COc1cc2ccccc2cc1C(=O)NC(=S)Nc1cc(C(=O)O)ccc1C	1	-22	100*	2	-22	+
CCc1nc2cc(NC(=O)Cn3cnc4sc(C)cc4c3=O)ccc2n1C	x	x	-22	9	x	x
CC1(C)C2CC[C@]3(C)C(CC=C4[C@@H]5C[C@@](C)(CO)[C@@H](O)C[C@]5(C(=O)O)CC[C@]43C)[C@@]2(C)CC[C@@H]1O (some centres undefined)	x	x	x	17	x	x
CCOC(=O)c1[nH]ncc1CN1CCC(O)(c2ccccc2C)CC1	x	x	-8	8	x	x
CCOC(=O)C(C)Sc1nc(-c2ccccc2)nc2ccccc12 (centres undefined)	1	-6	87*	3	0	+
CC(C)NC(=O)C1CC(c2ccccc2O)=NO1 (centres undefined)	x	x	-8	10	x	x
O=C(N=C1SCC(=O)N1c1ccccc1Cl)c1ccccc1	0	-4	67*	6	-1	i
CCN(CC)C(=O)N1CCC[C@H]1Cn1nc(-c2ccc3c(c2)OCO3)ccc1=O	x	x	-36	x	x	x
CCOC(=O)c1c(NC(=O)C2C3C=CC(C3)C2C(=O)O)sc2c1CC(C)CC2 (centres undefined)	2	4	13	13	-23	x
CCOc1cc(N2CCOCC2)c(OCC)cc1NC(=O)CN1CCC(Cc2ccccc2)CC1	1	4	39	2	-12	x
O=C(Cc1ccc(F)cc1)Nc1ccccc1Sc1ccccc1	0	-5	83*	2	-20	+
CCOC(=O)CSc1nc(Cc2ccccc2)nc2ccccc12	2	7	70*	10	11	+
CCN1CCc2c(sc(NC(=O)CN3C(=O)c4ccccc4C3=O)c2C(N)=O)C1	0	-1	10	1	5	x
COc1ccc(-c2c(C)nn3c(N4CCCC(O)C4)c(C)c(C)nc23)cc1 (centres undefined)	x	x	-23	x	x	x
COc1ccc(OC(=O)c2cccc([N+](=O)[O-])c2)c(C(=O)/C=C/c2cccs2)c1	-2	x	77*	11	5	i
CC(=O)N(Cc1cccs1)Cc1cc2ccc(C)c(C)c2nc1Cl	2	-8	77*	8	-18	i
